Screening data deposited in PubChem by National Center for Advancing Translational Sciences (NCATS).
Sampled rows, rich in hits. Any-hit rate of the full collection: about 11%.
NS1 inh = influenza NS1 inhibition; Potency, µM (top dose mostly 46.1 µM), for inactives: at the top dose activity, positive = more growth; hit rate 0.4% among 270,000; calls by dose curve; note: actives are rising curves; nearly all actives have a fitted effect of over 50% in size
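Recovery from NS1-induced slow growth read by OD600 in budding yeast switched to galactose assay medium (pH 6.0, -URA) at 1:100 dilution. Compound 23 nl per well; the matching strain lacking NS1 serves as control.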
Pf growth 48h = P. falciparum growth inhibition at 48 hours (one generation); Potency, µM (top dose mostly 28.7 µM), without a hit: top-dose activity change, negative = inhibition, most hits filed as inhibitors; hit rate 5.9% among 310,000; P. falciparum luciferase growth in erythrocytes, 48 h; AID 504832; note: % is set by controls: 0 for no effect and ±100 for the full control effect
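Luminescence readout; reporter = integrated firefly luciferase in P. falciparum. RBC culture at 2% hematocrit, 0.1% parasitemia final, 37 C/5% CO2; decreased signal taken as growth inhibition.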
Vaccinia mCherry = vaccinia inhibition (mCherry reporter). hit rate 0.63% among 310,000. Vaccinia virus mCherry reporter infection, fluorescence. Potency, µM (doses to about 36.5 µM), for inactives: at the highest dose activity change, negative = inhibition, hits mostly inhibitors; calls by dose curve; tested in A549 cells; note: % is set by controls: 0 for no effect and ±100 for the full control effect; nearly all actives have a fitted effect of over 35% in size
Pf growth 96h = inhibits malaria parasite growth, 96 h; P. falciparum luciferase reporter growth, 96 h; Potency, µM (doses to about 28.7 µM), without a hit: top-dose activity change, negative = inhibition, usual class: inhibitors; hit rate 6.9% among 320,000; AID 504834; note: % is set by controls: 0 for no effect and ±100 for the full control effect
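Luminescence readout: decreased luciferase signal marks inhibited growth of reporter-expressing P. falciparum in infected red cells (2% hematocrit, 0.05% parasitemia final), exposed to compound two generations (96 h, 37 C, 5% CO2).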
Vaccinia Venus = inhibitors of vaccinia virus (Venus reporter); Vaccinia virus Venus reporter expression, fluorescence; Potency, µM (titrated, usually from 36.5 µM), for inactives: at the top dose activity change, negative = inhibition, actives largely listed as inhibitors; hit rate 0.46% among 330,000; calls by dose curve; tested in A549 cells; note: % is set by controls: 0 for no effect and ±100 for the full control effect; nearly all actives have a fitted effect of over 30% in size
HCV inhibitor = blocks hepatitis C virus. Huh7.5.1 HCVcc-Cre infection, luciferase reporter, 44 h. Potency, µM (highest dose often 41.8 µM), inactives show at the top dose activity change, negative = inhibition, usual class: inhibitors. hit rate 3.4% among 340,000; note: % is set by controls: 0 for no effect and ±100 for the full control effect
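Compounds are dispensed onto cells plated 4 h earlier at 1,000 per well, with HCVcc-Cre virus (about 0.5 moi) added next. Following 44 h of culture, luminescent signal is measured for 15 sec after 15 min with substrate at room temperature.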
* hit, by the source's call; i = inactive; ? = inconclusive; / = no result shown; ! = not confirmed by another sample; [ ] = another dose, or the depositor's remark. Unless noted, calls come from the whole dose curve; as a rule, active = well fitted inhibition curve with a large enough effect; inconclusive = small, poorly fitted or top-dose-only effect, or another doubt; inactive = no such curve, though single readings can be large or run the other way. Potency is the fitted concentration of half-maximal effect.

SMILES	NS1 inh	Pf growth 48h	Vaccinia mCherry	Pf growth 96h	Vaccinia Venus	HCV inhibitor
CCCCCCCCCCCCOC(=O)C[N+](C)(C)C	-122.3%	?	i	0.0%	-4.0%	-6.0%
CCCOc1ccc(/C=N/NC(=O)c2nnn(-c3nonc3N)c2-c2cccs2)cc1OC	-4.5%	13.1µM*	-5.2%	11.7µM*	-17.7%	?
COC(=O)C1CCN(S(=O)(=O)c2c[nH]c(=O)[nH]c2=O)CC1	/	/	i	/	-3.6%	/
CN(C)C(CNC(=O)c1cccc(S(=O)(=O)N2CCN(c3ccccc3)CC2)c1)c1ccccc1 (stereo not given)	/	/	/	/	/	12.6µM*
N#CCC(=O)Nc1ccc(C(=O)OCC(=O)Nc2ccc3ccccc3c2)cc1	/	13.1µM*	-23.8%	-13.7%	-1.8%	?
COc1ccc2cc3cc(C(=O)NCCCN4CCc5ccccc5C4)sc3nc2c1	6.7%	?	-23.6%	?	-13.7%	-12.3%
CNC(=O)COc1ccccc1C(=O)Nc1ccc2c(c1)oc1ccccc12	3.5%	/	/	4.65µM*	/	?
COc1ccccc1C(=O)NCC(=O)N/N=C/c1ccncc1	4.4%	25.1%	-6.4%	13.5%	9.7%	-0.6%
CCOC(=O)c1c2n(c3c(NCc4ccccc4)ncnc13)CCCC2	-11.1%	?	/	-10.9%	-9.1%	5.01µM*
COc1ccccc1C(=O)CN1C(=O)NC2(CCCc3ccccc32)C1=O (stereo not given)	/	/	i	/	-1.2%	?
CC(C)(C)c1cnnn1-c1ccc(NC(=O)c2ccc(Br)o2)cc1	-29.1%	10.4µM*	/	261.5%	/	1.8%
CCN1CCN(C(=O)c2sc3nc(C)nc(N4CCC(C)CC4)c3c2C)CC1	-9.7%	13.1µM*	/	?	-23.5%	-19.9%
COc1ccc(-n2nc3cc(C)c(N)cc3n2)cc1Cl	28.8%	120.5%	/	5.4%	/	4.9%
COc1cccc(NC(=O)c2nn(C)c(C(=O)Nc3cccc(OC)c3)c2[N+](=O)[O-])c1	-11.6%	33.5%	-15.6%	6.57µM*	-6.4%	?
Cc1cc(C(=O)Nc2ccc(N3CCOCC3)cc2)c2ccccc2n1	-10.2%	9.28µM*	/	13.1µM*	/	?
CC(C)CC1c2[nH]c3ccccc3c2CCN1C(=O)c1cnccn1 (stereo not given)	0.8%	?	-23.0%	?	19.6%	-6.0%
O=c1c2ccccc2nc(/C=C/c2cccnc2)n1CCc1ccccc1	-44.3%	?	i[7.34 µM]	?	-0.4%[7.34 µM]	-15.4%
COc1cc(-c2noc(C)c2C#Cc2nccn2C)cc(OC)c1OC	-31.1%	?	-8.4%	?	-28.2%	?
O=C(Nc1ccccc1)Nc1cccc(-c2nnco2)c1	-4.1%	-4.7%	/	-23.5%	/	-24.1%
Cc1ccc(S(=O)(=O)N(C)C[C@@H]2OCCCC[C@H](C)Oc3ccc(NC(=O)Nc4ccc(F)cc4)cc3C(=O)N([C@H](C)CO)C[C@H]2C)cc1	/	/	-4.4%	/	?	/
O=C(COc1ccccc1Cl)NNC(=O)C1CCCO1 (stereo not given)	6.3%	11.1%	/	20.4%	-3.0%	7.9%
O=C(NCC(c1ccc(F)cc1)N1CCOCC1)c1cccnc1Sc1ccccc1 (stereo not given)	/	?	i	?	-9.3%	?
COc1cccc(C(=O)Cn2c(NCCCO)nc3ccccc32)c1	-3.3%	-38.2%	/	87.4%	/	12.2%
N=C1SC(CC(=O)Nc2ccc([N+](=O)[O-])cc2)C(=O)N1c1ccccc1 (stereo not given)	7.3%	?	i	?	-1.3%	-10.1%
CCC(Oc1ccccc1)C(=O)Nc1cc(C(F)(F)F)ccc1N1CCOCC1 (stereo not given)	/	1.65µM*	-6.6%	1.47µM*	-23.3%	?
SMILES	NS1 inh	Pf growth 48h	Vaccinia mCherry	Pf growth 96h	Vaccinia Venus	HCV inhibitor
COc1cccc(OCc2cc(C(=O)NCc3cnc4ccccn34)no2)c1	8.4%	?	/	?	/	8.91µM*
COc1ccc(Cl)cc1S(=O)(=O)N(C)CC(=O)N1CCCC1	5.1%	5.2%	/	5.86µM*	/	12.4%
CC(C)[C@@H](CSc1ccccc1)N1CCN(Cc2ccccc2)CCC1=O	-26.0%	14.7µM*	?	-7.9%	-6.6%	-4.0%
COc1cccc(OC)c1C(=O)NC(=S)Nc1ccc2c(c1)C(=O)N(C)C2=O	5.2%	1.65µM*	?	?	-30.0%	10.0%
CC(=O)C1=NN(c2ccccc2)C(c2cccs2)N1c1ccccc1 (stereo not given)	10.8%	/	/	4.65µM*	/	/
COC1=C(Nc2ccccc2OC)C(=O)c2ccccc2C1=O	-1.7%	2.33µM*	i	2.33µM*	-4.7%	16.5%
COCC(C)n1c(SCC(=O)NCCC2=CCCCC2)nc2ccccc2c1=O (stereo not given)	-10.6%	/	i	8.28µM*	-16.3%	-2.5%
CC(=O)c1c(C)nc(-c2ccc(OCC(=O)Nc3cccc(C)c3C)cc2)n1O	/	14.8%	/	12.4%	/	1.4%
CCOc1ccc(NC(=O)CN2CCCC2c2cccs2)cc1S(=O)(=O)N1CCCCC1 (stereo not given)	/	11.7µM*	-0.5%	?	-19.7%	?
Cc1ccc(S(=O)(=O)Cn2nnnc2C(CC(C)C)N2CCN(c3ccccc3)CC2)cc1 (stereo not given)	1.0%	7.38µM*	-12.3%	33.3%	-6.1%	9.0%
CCN(CC)c1ccc(N=Cc2c(O)n(CCC3=CCCCC3)c(=O)[nH]c2=O)cc1	5.1%	2.0%	/	11.4%	/	-13.5%
CCOc1ccc(NC(=O)[C@@H]2CCCN2C(=O)c2cccs2)cc1S(=O)(=O)N1CCOCC1	/	?	/	?	/	-6.6%
Cc1ccccc1S(=O)(=O)NC(=O)C1(C)CCN1C(=O)c1c(C)noc1C (stereo not given)	/	/	54.5%	/	-3.0%	/
CCOC(=O)c1c(NC(=O)c2cc(-c3ccc(OC)c(OC)c3)on2)sc(C)c1C	/	/	-7.7%	/	-1.0%	/
COc1ccc(NC(=O)CCc2nnc3ccc(N4CCC(C)CC4)nn23)cc1OC	6.0%	-1.4%	/	4.15µM*	/	14.7%
Cc1cccc(CN2CCN(C3CN(Cc4cn(Cc5cccc(Cl)c5)nn4)S(=O)(=O)C3)CC2)c1 (stereo not given)	/	/	9.3%	/	-16.0%	/
COc1ccc(C)cc1S(=O)(=O)N1CCC(C(=O)NCCC2=CCCCC2)CC1	4.2%	?	/	/	/	-8.9%
c1ccc(CSc2nnc(-c3c[nH]c4ccccc34)o2)cc1	-9.0%	41.7%	/	12.8%	-18.3%	-15.9%
CC(Sc1nnc(-c2ccco2)n1C)C(=O)Nc1nccs1 (stereo not given)	/	?	-11.4%	5.22µM*	6.8%	20.4%
COc1ccc(C2CC(c3ccccc3OC(C)=O)=NN2C(=O)/C=C/c2ccccc2)cc1 (stereo not given)	18.9%	?	-12.0%	?	-20.5%	-0.1%
